Screens from PubChem.
Only some compounds are listed: those with a hit (about 11% of all), similar ones and a draw of the others.
JMJD2E inh: qHTS Assay for Inhibitors of Human Jumonji Domain Containing 2E (JMJD2E). JMJD2E catalytic domain, FDH-coupled NADH fluorescence (FDH is formaldehyde dehydrogenase). hit rate 1.6% among 230,000. Lysine-specific demethylase 4E (Homo sapiens), B2RXH2. Potency, µM (top dose mostly 57.1 µM), usual class: inhibitors; note: nearly all actives have a fitted effect of over 50% in size
PNC assembly inh: High Content Assay for Compounds that inhibit the Assembly of the Perinucleolar Compartment. PC3M PTB-GFP, PNC prevalence imaging, 16 h; active compounds read low. activity change (PNC), negative = inhibition, % at 10 µM. AID 2417, 2010. hit rate 3.1% among 140,000;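 active = readout at or below -70, meaning at least 70% loss of cells showing the perinucleolar compartment, a nuclear body marking cancer cells; inconclusive = readout between -30 and a set limit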
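Compounds are pinned in duplicate onto adhered PC3M cells stably expressing GFP-tagged PTB and incubated 16 h at 37 C. Cells are then fixed, nuclei stained with Hoechst, and PNC-positive cells counted.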
HPGD inh: qHTS Assay for Inhibitors of HPGD (15-Hydroxyprostaglandin Dehydrogenase); 15-hydroxyprostaglandin dehydrogenase [NAD(+)] (Homo sapiens), P15428; AID 894, 2007; hit rate 4.3% among 150,000; Potency, µM, actives largely listed as inhibitors; purified HPGD, NADH fluorescence kinetic, PGE2 substrate
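NADH formation kinetics: reaction with 30 uM PGE2 and 1 mM NAD+ (final), 20 nM enzyme, Tris-HCl pH 8 with Tween 20, after 15 min compound preincubation at room temperature. Fluorescence change, last versus first of five reads.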
ALDH1A1 inh: qHTS Assay for Inhibitors of Aldehyde Dehydrogenase 1 (ALDH1A1). Potency, µM (series often up to 75.3 µM), most hits filed as inhibitors. hit rate 7.3% among 220,000. Aldehyde dehydrogenase 1A1 (Homo sapiens), P00352. Purified ALDH1A1, NADH fluorescence, propionaldehyde substrate
Target sequence (P00352 whole entry, looked up): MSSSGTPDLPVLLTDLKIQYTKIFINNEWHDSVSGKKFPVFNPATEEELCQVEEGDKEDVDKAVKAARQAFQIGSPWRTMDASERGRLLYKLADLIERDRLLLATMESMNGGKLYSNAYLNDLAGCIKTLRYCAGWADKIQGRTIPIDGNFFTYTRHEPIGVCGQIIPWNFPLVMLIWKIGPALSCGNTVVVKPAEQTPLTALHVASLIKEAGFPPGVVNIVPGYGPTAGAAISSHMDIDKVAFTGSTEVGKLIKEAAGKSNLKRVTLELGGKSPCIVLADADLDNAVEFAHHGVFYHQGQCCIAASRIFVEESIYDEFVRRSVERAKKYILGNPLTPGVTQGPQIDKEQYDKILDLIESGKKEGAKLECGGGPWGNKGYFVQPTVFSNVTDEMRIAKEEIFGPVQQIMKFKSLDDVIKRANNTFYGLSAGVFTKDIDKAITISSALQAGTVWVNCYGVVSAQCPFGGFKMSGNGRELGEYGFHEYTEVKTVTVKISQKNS
Hits are given with their value; . = inactive; ? = inconclusive; / = not tested or not shown; [ ] = remark or other dose. Unless noted, calls come from the whole dose curve; as a rule, active = well fitted inhibition curve with a large enough effect (not every such curve was filed as active); inconclusive = small, poorly fitted or top-dose-only effect, or another doubt; inactive = no such curve, though single readings can be large or run the other way.

SMILES	JMJD2E inh	PNC assembly inh	HPGD inh	ALDH1A1 inh
CC(=O)Nc1ccccc1O	.	.	.	.
COc1cccc(NC(=O)CN2CCN(c3ccccc3F)CC2)c1	.	?	.	10µM
CCN(CC(=O)N1CCCCCC1)S(=O)(=O)c1ccc(Cl)cc1	.	.	.	.
COC(=O)c1ccc(NC(=S)NC2CCc3ccccc32)cc1 (centres undefined)	.	/	/	.
Cc1ccsc1C(=O)OCC(=O)NCc1ccc2c(c1)OCO2	.	.	13µM	.
O=C(O)C1CSC2c3ccccc3C(=O)N12 (centres undefined)	.	?	?	7.5µM
C=CCNC(=S)NC(=O)c1ccc(C)c(Br)c1	.	/	/	.
COc1ccc2ncc(S(=O)(=O)c3ccccc3)c(N3CCC4(CC3)OCCO4)c2c1	.	.	.	7.9µM
O=C1C(Nc2ccccc2)=C2CCCC=C2N1c1ccccc1	.	/	/	13µM
CN(C)CCN(C(=O)c1ccccc1Cl)c1nc2c(Cl)cccc2s1	?	.	.	32µM
CC(C)(C)c1cc[n+](-c2[nH]c(=O)sc2/C=N/NC([S-])=Nc2ccccc2)cc1	.	/	/	25µM
C=CCn1c(N)cc(=O)nc1SCC(=O)N1CCN(c2ccc(F)cc2)CC1	.	.	.	14µM
O=C(Nc1nnc(CSCc2ccccc2F)s1)c1cccc([N+](=O)[O-])c1	.	-100	?	25µM
COCOc1ccc(OC)cc1C(=O)/C=C/c1ccc(OC)c(Br)c1	.	/	.	.
COc1cccc(NC(=S)NNC(=O)c2ccccc2OC(F)F)c1	.	.	?	25µM
CC(=O)C1(C)CC2=C(CCCC2(C)C)CC1C (centres undefined)	/	/	.	?
OC(COc1ccc(CNCCc2ccccc2F)cc1)CN1CCCCC1 (centres undefined)	.	/	/	.
O=C(C1CC1)N1CCc2cc(Br)cc(S(=O)(=O)NCc3ccccn3)c21	.	.	.	?
O=CN1CCN(C(C(=O)NC2CCCCC2)c2cc3c(cc2[N+](=O)[O-])OCO3)CC1 (centres undefined)	?	/	/	5µM
Cc1ccccc1C(=O)N/N=C/c1ccsc1C	.	.	.	.
COc1ccc(C(=O)/C=C/c2ccc(N3CCCCC3)c([N+](=O)[O-])c2)cc1	.	.	.	4.47µM
Cc1cc(C(=O)CSc2nnnn2C)c(C)n1CCc1ccc(F)cc1	.	.	.	.
COC(=O)c1cccc(NC(=O)CSc2nnnn2C)c1	.	.	.	14µM
N#CC1=C(S)N(c2ccccc2)C(c2ccc(-c3cc(Cl)ccc3Cl)o2)NC1=O (centres undefined)	.	.	?	?
COc1ccc(NC(=O)CSc2nc3c(c(=O)n2-c2ccc(F)cc2)SCC3)cc1	.	?	.	?
SMILES	JMJD2E inh	PNC assembly inh	HPGD inh	ALDH1A1 inh
O=C(CN(Cc1ccccc1)C1=NCCS1)c1ccccc1	.	.	.	.
CCOC(=O)c1nn(-c2ccc(F)cc2)c2nc(-c3ccccc3)c(C#N)c(=O)n12	?	.	?	?
CC(C(=O)O)N1C(=O)/C(=C/c2cccn2C)SC1=S (centres undefined)	.	?	.	.
C/C(CC(=O)Nc1cccc(C(F)(F)F)c1)=N\NC(=O)C1CCCCC1	.	/	/	?
CCOc1ccccc1CN1CCN(Cc2csc(C(C)=O)c2)CC1CCO (centres undefined)	.	/	/	.
Cc1cc2oc(=O)cc(CN3CCc4ccccc43)c2cc1Cl	.	.	.	.
Cc1ccccc1C(=O)NNC(=O)/C=C\C(=O)O	.	/	/	/
CCOC(=O)c1ccc(N2C(=O)C3C(/C=C/c4ccccc4)OC4(C(=O)c5ccccc5C4=O)C3C2=O)cc1 (centres undefined)	.	.	.	.
O=Cc1ccc(-c2cccc(C(=O)O)c2)o1	?	/	/	.
COc1ccc2c(c1)C(=O)[C@@H](OC(=O)NCc1ccco1)[C@H](c1ccc(OC)c(Br)c1)O2	.	/	.	?
N#CCCn1c(=O)cnc2cnc(Nc3ccccc3)nc21	/	/	.	.
CC(=O)Nc1sc2c(c1C#N)CCC2	.	/	/	.
Cc1ccccc1N(CC(=O)N/N=C/c1cc(C)n(-c2ccccc2C)c1C)S(C)(=O)=O	?	.	?	4µM
Cc1ccc(O)c(-c2cc(-c3ccccc3C)[nH]n2)c1	.	.	22µM	.
COC(=O)c1cccc(-n2nnnc2SCC(=O)Nc2cc(C)on2)c1	.	.	/	11µM
COc1cc(C(=O)Nc2nnc(C(C)(C)C)s2)c([N+](=O)[O-])cc1OC	.	.	20µM	?
CN(C)/C=C(/C(=O)c1ccc(Cl)cc1)n1cncn1	.	/	/	.
N#Cc1c(-c2ccc(Br)cc2)nc2n(c1=O)CCCS2	.	?	28µM	35µM
CCSc1nnc(NC(=O)c2cccnc2Cl)s1	.	.	.	25µM
C=CCNC(=O)C1COc2ccccc2O1 (centres undefined)	.	/	/	/
O=C(O)C(=O)/C(=C\c1ccccc1)c1ccc2ccccc2n1	?	.	?	?
COc1cccc(-c2nnc3sc(-c4ccccn4)nn23)c1	.	.	22µM	.
Cc1cc(C(=O)NNC(=S)NC(=O)/C=C/c2ccccc2Cl)n[nH]1	7.9µM	.	?	?
CC(NC(=O)C1CCCC1)C1CC2CCC1C2 (centres undefined)	.	.	28.2µM	.
Cc1cc(C(=O)NCc2cccs2)c(C)o1	.	.	16µM	.
SMILES	JMJD2E inh	PNC assembly inh	HPGD inh	ALDH1A1 inh
O=C(O)c1ccc(NS(=O)(=O)c2ccc3nnn(O)c3c2)cc1	.	-107	.	.
Cc1ccc(S(=O)(=O)/C(C#N)=C/c2c(N3CCN(C)CC3)nc3ccccn3c2=O)cc1	.	.	.	?
O=C(NCc1ccc(Cl)cc1)C1CCN(S(=O)(=O)c2ccc(F)cc2)CC1	.	/	/	?
C=CCc1c(C)nc(SCc2nc3ccccc3c(=O)[nH]2)[nH]c1=O	.	.	2.8µM	14µM
CCC(C)N(C(=O)COc1ccc(NC(C)=O)cc1)C1CCS(=O)(=O)C1 (centres undefined)	.	/	/	.
CC(C)(C)OC(=O)NCC12C=CC(O1)C1C(=O)N(Cc3ccccc3)C(=O)C12 (centres undefined)	.	.	.	3.2µM
COC(=O)c1cc(=O)n(CCc2ccccc2)c(=Nc2ccc(F)cc2)s1	.	-83	.	.
Cc1ccccc1N1C(=O)c2sc3nc4c(c(=O)n3c2C1=O)CCC4	.	.	32µM	28µM
COc1ccc(CC(=O)Nc2ccccc2N2CCCCC2)cc1OC	.	/	/	/
